Test results published in PubChem BioAssay (NCI).
This is part of a sample that, as a whole, favours compounds with a hit. Of some 83,000 tested, about 20% had one in any assay.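 Step 1: grow cells in 96-well plates. Step 2: add test compound at a single concentration. Step 3: incubate 48 h. Step 4: record percent growth.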 The source made the active and inactive calls. How the source made its calls: active means growth percent below 10; inactive means the rest.

Experiments:
Experiment in all cases: NCI-60 one-dose screen, 48 h (100 = growth as untreated, 0 = no growth, -100 = all killed)
Conditions in all cases: 10 µM unless noted
NCI-H23 lung = system: NCI-H23 lung
NCI-H226 lung = system: NCI-H226 lung
NCI-H322M lung = system: NCI-H322M lung
HOP-62 NSCLC = system: HOP-62 NSCLC
NCI-H460 lung = system: NCI-H460 lung
HOP-92 NSCLC = system: HOP-92 NSCLC
NCI-H522 lung = system: NCI-H522 lung
A549/ATCC NSCLC = system: A549/ATCC NSCLC
786-0 renal = system: 786-0 renal
COLO 205 colon = system: COLO 205 colon
DU-145 prostate = system: DU-145 prostate
K-562 leukemia = system: K-562 leukemia
MALME-3M melanoma = system: MALME-3M melanoma
MDA-MB-231 breast = system: MDA-MB-231 breast
RXF 393 renal = system: RXF 393 renal
SF-268 CNS = system: SF-268 CNS
SF-295 CNS = system: SF-295 CNS
SF-539 CNS = system: SF-539 CNS
UACC-257 melanoma = system: UACC-257 melanoma
M14 melanoma = system: M14 melanoma

Measured: growth

NC(=O)Nc1cc(-c2cccc(F)c2)sc1C(=O)N[C@H]1CCCNC1
active: NCI-H23 lung -15.3% | NCI-H226 lung 6.7% | NCI-H322M lung -17.8% | HOP-62 NSCLC -39.2% | NCI-H460 lung -21.6% | HOP-92 NSCLC -69.2% | NCI-H522 lung -19.2% | A549/ATCC NSCLC -35.4% | 786-0 renal -82.8% | COLO 205 colon -65.3% | DU-145 prostate -8.14% | K-562 leukemia 2.46% | MALME-3M melanoma 0.0893% | MDA-MB-231 breast -8.48% | RXF 393 renal -89.1% | SF-268 CNS -9.94% | SF-295 CNS 3.74% | SF-539 CNS -77.5% | UACC-257 melanoma 5.95% | M14 melanoma -13.8%

COc1ccc2c(c1)cn1c3ccc(O)cc3nc(N)c21
inactive: NCI-H23 lung 25.5% | NCI-H226 lung 45.2% | NCI-H322M lung 40.2% | HOP-62 NSCLC 25.1% | HOP-92 NSCLC 17.2% | NCI-H522 lung 14.2% | A549/ATCC NSCLC 38% | 786-0 renal 18.5% | DU-145 prostate 24.1% | K-562 leukemia 11.1% | MALME-3M melanoma 31.2% | MDA-MB-231 breast 23.6% | SF-268 CNS 31.6% | SF-295 CNS 21.9% | UACC-257 melanoma 60.4% | M14 melanoma 10.4%
active: NCI-H460 lung 8.48% | COLO 205 colon 9.91% | RXF 393 renal 3.22% | SF-539 CNS -23.2%

CC(C)Nc1cc(-c2c[nH]c(C(=O)N[C@H](CO)c3cccc(Cl)c3)c2)c(Cl)cn1
active: HOP-92 NSCLC -18.5% | COLO 205 colon -19.2% | MALME-3M melanoma 9.08% | RXF 393 renal 2.5% | UACC-257 melanoma -9.52% | M14 melanoma 3.28%
inactive: NCI-H23 lung 19.9% | NCI-H226 lung 38% | NCI-H322M lung 17.5% | HOP-62 NSCLC 28.6% | NCI-H460 lung 25.2% | NCI-H522 lung 22.2% | A549/ATCC NSCLC 14.8% | 786-0 renal 42.4% | DU-145 prostate 57.4% | K-562 leukemia 19.8% | MDA-MB-231 breast 20.1% | SF-268 CNS 59.6% | SF-295 CNS 45.6% | SF-539 CNS 45.2%

Cn1cc(-c2[nH]c3cc(NC(=O)[C@H](N)C4CCCCC4)cc4c3c2C=NNC4=O)cn1
active: NCI-H23 lung -12.7% | HOP-62 NSCLC -11.3% | HOP-92 NSCLC -25.2% | NCI-H522 lung -66% | 786-0 renal -18.9% | COLO 205 colon -78.4% | K-562 leukemia -59.6% | MALME-3M melanoma -56.2% | MDA-MB-231 breast -67.7% | RXF 393 renal -85.1% | SF-268 CNS -23.4% | SF-539 CNS -84.8% | M14 melanoma -17.6%
inactive: NCI-H226 lung 26.1% | NCI-H322M lung 16.1% | NCI-H460 lung 11.6% | A549/ATCC NSCLC 14% | DU-145 prostate 30.5% | SF-295 CNS 16.8% | UACC-257 melanoma 21.1%

COc1cc2c(cc1O)c(=O)n(CCN(C)C)c1c3cc4c(cc3ncc21)OCO4
inactive: COLO 205 colon 45.9%
active: NCI-H23 lung -19.1% | NCI-H226 lung -48.7% | NCI-H322M lung -5.9% | HOP-62 NSCLC -4.35% | NCI-H460 lung -14.8% | HOP-92 NSCLC -16.6% | NCI-H522 lung -37% | A549/ATCC NSCLC -56% | 786-0 renal -54.5% | DU-145 prostate -10.9% | K-562 leukemia 2.47% | MALME-3M melanoma -57.6% | MDA-MB-231 breast -5.67% | RXF 393 renal -51% | SF-268 CNS 3.41% | SF-295 CNS -5.78% | SF-539 CNS -35.5% | UACC-257 melanoma -47.6% | M14 melanoma -23.3%

Cc1nc(Nc2n[nH]c3c2CN(C(=O)N[C@H](CN(C)C)c2ccccc2)C3(C)C)c2sccc2n1
active: NCI-H23 lung -22.8% | NCI-H226 lung -25.2% | NCI-H322M lung -19.1% | HOP-62 NSCLC -46.5% | NCI-H460 lung -42.8% | HOP-92 NSCLC -62.4% | NCI-H522 lung -45% | A549/ATCC NSCLC 0.0643% | 786-0 renal -15% | COLO 205 colon -88.6% | DU-145 prostate 6.06% | K-562 leukemia 4.69% | MALME-3M melanoma -71.4% | MDA-MB-231 breast -29.1% | RXF 393 renal -77.3% | SF-268 CNS -18.4% | SF-295 CNS -3.9% | SF-539 CNS -54.8% | UACC-257 melanoma -54.6% | M14 melanoma -54.8%

COc1ccc(-c2cc3c(C)nc(N)nc3n(C3CCC(OCCO)CC3)c2=O)cn1 (stereo not given)
active: NCI-H226 lung -0.55% | NCI-H322M lung -36.4% | HOP-62 NSCLC -21.9% | NCI-H460 lung 6.78% | HOP-92 NSCLC -32.2% | NCI-H522 lung -1.92% | A549/ATCC NSCLC -38.4% | 786-0 renal -24.1% | COLO 205 colon -61.1% | DU-145 prostate 7.64% | MALME-3M melanoma -34% | MDA-MB-231 breast 5.08% | RXF 393 renal -50.9% | SF-268 CNS 4.36% | SF-295 CNS -57.7% | SF-539 CNS -62.4% | UACC-257 melanoma -35.9% | M14 melanoma 0.206%
inactive: NCI-H23 lung 15% | K-562 leukemia 24%

CC(=O)CC1CCCC1c1ccc2ccccc2c1 (stereo not given)
inactive: NCI-H23 lung 96.3% | NCI-H226 lung 95.2% | NCI-H322M lung 96.2% | HOP-62 NSCLC 96.6% | NCI-H460 lung 101% | HOP-92 NSCLC 99.7% | NCI-H522 lung 93.5% | A549/ATCC NSCLC 95.6% | 786-0 renal 101% | COLO 205 colon 99.4% | DU-145 prostate 107% | K-562 leukemia 104% | MALME-3M melanoma 99.1% | MDA-MB-231 breast 102% | RXF 393 renal 109% | SF-268 CNS 102% | SF-295 CNS 106% | SF-539 CNS 95.8% | UACC-257 melanoma 97.8% | M14 melanoma 109%

Cc1cc(Nc2nc(N[C@@H](C)c3ncc(F)cn3)ncc2Cl)n[nH]1
inactive: NCI-H23 lung 69.9% | NCI-H226 lung 46.8% | NCI-H322M lung 52.8% | HOP-62 NSCLC 60.3% | NCI-H460 lung 81.6% | HOP-92 NSCLC 108% | NCI-H522 lung 68.3% | A549/ATCC NSCLC 66.2% | 786-0 renal 73.8% | COLO 205 colon 44.1% | DU-145 prostate 99.5% | K-562 leukemia 77.6% | MALME-3M melanoma 56.4% | MDA-MB-231 breast 83.8% | RXF 393 renal 24.4% | SF-268 CNS 72% | SF-295 CNS 94.4% | SF-539 CNS 80.8% | UACC-257 melanoma 71.1% | M14 melanoma 58.7%

N[C@@H]1CCCN(c2c(/C=C3\SC(=O)NC3=O)cccc2-c2ccccc2)C1
active: HOP-62 NSCLC 1.79% | SF-295 CNS 5.44% | SF-539 CNS -24.7%
inactive: NCI-H23 lung 66% | NCI-H226 lung 59.1% | NCI-H322M lung 64.3% | NCI-H460 lung 75.9% | HOP-92 NSCLC 27.9% | NCI-H522 lung 49.7% | A549/ATCC NSCLC 52.6% | 786-0 renal 82.8% | COLO 205 colon 45.4% | DU-145 prostate 70.4% | K-562 leukemia 33.1% | MALME-3M melanoma 55.6% | MDA-MB-231 breast 55.8% | RXF 393 renal 54.6% | SF-268 CNS 43% | UACC-257 melanoma 44.7% | M14 melanoma 54.3%

Nc1nc(N)c2nc(-c3cccc(O)c3)c(-c3cccc(O)c3)nc2n1
inactive: NCI-H23 lung 82.5% | NCI-H226 lung 78.5% | NCI-H322M lung 47% | HOP-62 NSCLC 54.1% | NCI-H460 lung 92.8% | HOP-92 NSCLC 49.5% | NCI-H522 lung 49.3% | A549/ATCC NSCLC 75.1% | 786-0 renal 65.7% | COLO 205 colon 79% | DU-145 prostate 80.8% | K-562 leukemia 28.5% | MALME-3M melanoma 91.3% | MDA-MB-231 breast 96.5% | RXF 393 renal 70.8% | SF-268 CNS 58.2% | SF-295 CNS 89.8% | SF-539 CNS 81.7% | UACC-257 melanoma 65.4% | M14 melanoma 87.5%

Cn1c(=O)c(F)c(Nc2ccc(I)cc2F)c2c(=O)n(C[C@@H](O)CO)cnc21
active: HOP-92 NSCLC -23.8% | COLO 205 colon 2.24% | MALME-3M melanoma 0.26% | RXF 393 renal -3.91% | UACC-257 melanoma -21.4% | M14 melanoma 6.75%
inactive: NCI-H23 lung 21.5% | NCI-H226 lung 52.5% | NCI-H322M lung 14% | HOP-62 NSCLC 22.5% | NCI-H460 lung 62.3% | NCI-H522 lung 41.4% | A549/ATCC NSCLC 19.2% | 786-0 renal 58.3% | DU-145 prostate 52.1% | K-562 leukemia 28.5% | MDA-MB-231 breast 19% | SF-268 CNS 59.5% | SF-295 CNS 77.5% | SF-539 CNS 52.3%

Cc1ccc(Nc2nccc(N(C)c3ccc4c(C)n(C)nc4c3)n2)cc1S(N)(=O)=O
inactive: NCI-H23 lung 15.6% | NCI-H226 lung 27.5% | HOP-62 NSCLC 12.4% | NCI-H460 lung 21.5% | NCI-H522 lung 10.7% | 786-0 renal 35.7% | DU-145 prostate 39.4% | SF-268 CNS 45.4% | SF-295 CNS 31.1%
active: NCI-H322M lung 7.5% | HOP-92 NSCLC -56.2% | A549/ATCC NSCLC 5.92% | COLO 205 colon -10.3% | K-562 leukemia 7.01% | MALME-3M melanoma 2.35% | MDA-MB-231 breast -2.02% | RXF 393 renal -37.5% | SF-539 CNS -45.2% | UACC-257 melanoma -6.96% | M14 melanoma -3.62%

CC(C)c1cc(CNc2nc(Nc3cc(C4CC4)[nH]n3)cc(N3CCN(C)CC3)n2)on1
active: NCI-H23 lung -25% | NCI-H226 lung -3.34% | NCI-H322M lung -20.1% | HOP-62 NSCLC -23.5% | NCI-H460 lung -47.6% | HOP-92 NSCLC -10.9% | NCI-H522 lung -34.7% | A549/ATCC NSCLC 3.1% | COLO 205 colon -69.6% | DU-145 prostate -15.7% | K-562 leukemia 5.67% | MALME-3M melanoma -42.9% | MDA-MB-231 breast 6.11% | RXF 393 renal -54.1% | SF-268 CNS -3.51% | SF-295 CNS 6.84% | SF-539 CNS -61.8% | UACC-257 melanoma -14.3% | M14 melanoma -37.5%
inactive: 786-0 renal 10.3%
